Assay [1] addresses bovine Gamma-Aminobutyric Acid Type A Receptor BDZ, alpha 5 site (GABARa5), GABRA5 (gene 523515) (UniProt Q08E50). In words: NVS_LGIC_bGABARa5: NovaScreen (NVS) Ligand-Gated Ion Channel Assay for bovine Gamma-Aminobutyric Acid Type A Receptor BDZ, alpha 5 site (GABARa5) (AID 2283323). The essentials:
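Radioligand competitive displacement binding on bovine hippocampal membranes, read 1 hr after dosing by filter-based scintillation counting. Primary screen at 25 uM in duplicate; actives (e.g. ≥30% inhibition) then run in concentration-response up to 50 uM.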

The target in assay [2] is rat Gamma-Aminobutyric Acid Type A Receptor, Non-Selective (GABAR-NonSelective), Gabra1 (gene 29705) (UniProt P62813). Briefly: NVS_LGIC_rGABAR_NonSelective: NovaScreen (NVS) Ligand-Gated Ion Channel Assay for rat Gamma-Aminobutyric Acid Type A Receptor, Non-Selective (GABAR-NonSelective) (AID 2283326). A digest of the protocol: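 Radioligand displacement on rat whole-brain extract, 1 h, filter scintillation readout; signal loss fitted versus DMSO. Primary screen in duplicate at 25 uM; hits (e.g. ≥30% inhibition) retested in concentration-response up to 50 uM.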

Assay [3] addresses human Peripheral-type Benzodiazepine Receptor (PBR), TSPO (gene 706) (UniProt P30536). In words: NVS_MP_hPBR: NovaScreen (NVS) Membrane Protein Assay for human Peripheral-type Benzodiazepine Receptor (PBR) (AID 2283331).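 Also: hits reduce radioligand binding relative to DMSO baseline.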 The essentials:
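Scintillation counts of filter-bound radioligand served as read-out after 1 h chemical dosing of human colonic membrane preparations. Activity was scored as signal loss against DMSO; initial duplicates at 25 uM, confirmatory concentration series afterward.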

Assay [4] addresses rat Peripheral-type Benzodiazepine Receptor (PBR), Tspo (gene 24230) (UniProt P16257). In words: NVS_MP_rPBR: NovaScreen (NVS) Membrane Protein Assay for rat Peripheral-type Benzodiazepine Receptor (PBR) (AID 2283335). The essentials: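 Rat kidney membranes; radioligand binding with displacement, filter-based scintillation counting, 1 h incubation. Primary screen in duplicate at 25 uM, actives followed in concentration series; loss of binding vs DMSO.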

Assay [5] is described as follows: NVS_IC_rCaDHPRCh_L: NovaScreen (NVS) Ion Channel Assay for rat Calcium Channel, Type L, Dihydropyridine Site (CaDHPRCh_L) (AID 2283320). The essentials:
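Radioligand binding to dihydropyridine site on rat cortical membranes, filter-based scintillation counting, 1 h after dosing. Screened in duplicate at 25 uM; actives rerun in concentration-response up to 50 uM. Loss of signal versus DMSO baseline.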

The target in assay [6] is Sodium channel protein type 1 subunit alpha (Rattus norvegicus) (UniProt P04774). In words: NVS_IC_rNaCh_site2: NovaScreen (NVS) Ion Channel Assay for rat Sodium Channel, Site 2 (NaCh) (AID 2283322).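 Also: hit means loss of radioligand binding signal relative to DMSO so AC50 marks displacement.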 A digest of the protocol:
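Membranes: rat forebrain. Format: competitive radioligand displacement, filter separation, scintillation readout, 1 h exposure. Primary screen in duplicate at 25 uM; actives retested in concentration series.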

Assay [7] addresses rat Thyrotropin Releasing Hormone Receptor (TRH), Trhr (gene 25570) (UniProt Q01717). In words: NVS_GPCR_rTRH: NovaScreen (NVS) G Protein-Coupled Receptor Assay for rat Thyrotropin Releasing Hormone Receptor (TRH) (AID 2283329).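 Also: hit means lower bound tracer signal versus DMSO baseline.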 The essentials: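 Rat forebrain membranes; radioligand displacement at TRH receptor by filter-based scintillation counting, read 4 h after dosing. Duplicate single-point screen at 25 uM, actives rerun in concentration series; loss of signal relative to DMSO.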

For assay [8], the target named is Voltage-gated inwardly rectifying potassium channel KCNH2 (Homo sapiens) (UniProt Q12809). In words: NVS_IC_hKhERGCh: NovaScreen (NVS) Ion Channel Assay for human Potassium Channel ERG (KhERGCh) (AID 2283333). A digest of the protocol: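 Cell-free radioligand competition binding on hERG protein extracted from CHO cells, read by filter-based scintillation counting 0.75 h after dosing. Primary screen at 25 uM in duplicate, actives followed in concentration series. Signal loss fitted versus DMSO.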

Assay [9] can be described thus: NVS_IC_rCaBTZCHL: NovaScreen (NVS) Ion Channel Assay for Calcium Channel, Type L, Benzothiazepine Site (CaBTZCHL) (AID 2283337). A digest of the protocol:
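Scintillation counting of filter-bound radioligand gave the read-out, with reduced binding versus DMSO scored as activity. Membranes came from rat cortex and were read 1.5 h after compound addition. Chemicals were screened first in duplicate at 25 uM.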

The target of assay [10] is bovine Gamma-Aminobutyric Acid Type A Receptor BDZ, alpha 1 site (GABARa1), GABRA1 (gene 780973) (UniProt P08219). Briefly: NVS_LGIC_bGABARa1: NovaScreen (NVS) Ligand-Gated Ion Channel Assay for bovine Gamma-Aminobutyric Acid Type A Receptor BDZ, alpha 1 site (GABARa1) (AID 2283321). The essentials:
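Radioligand competition binding on bovine cortical membranes, 0.75 h, filter-based scintillation counting. Primary single concentration 25 uM in duplicate; actives rerun in concentration-response to 50 uM max. Loss of signal fitted versus DMSO.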

The test system of another assay is NCBI gene 24521. In words: NVS_IC_rKATPCh: NovaScreen (NVS) Ion Channel Assay for rat Potassium Channel, ATP-Sensitive (KATPCh) (AID 2283319). A digest of the protocol:
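Rat cortical membranes; radioligand binding at ATP-sensitive K channel site, filter-based scintillation counting 2 h after dosing. Single-point duplicate screen at 25 uM, hits rerun in concentration-response up to 50 uM; loss of signal versus DMSO.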

The target in assay [11] is rat Opioid Receptor, Non-selective Binding, Oprm1 (gene 25601) (UniProt P33535). Briefly: NVS_GPCR_rOpiate_NonSelective: NovaScreen (NVS) G Protein-Coupled Receptor Assay for rat Opioid Receptor, Non-selective Binding (AID 2283318). A digest of the protocol: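 Rat forebrain membranes, cell-free radioligand binding with filter-based scintillation counting, read 1.5 h after dosing. Primary screen in duplicate at 25 uM; actives retested in concentration series. Loss of signal versus DMSO baseline scored.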

Assay [12] addresses Glutamate receptor ionotropic, kainate 1 (Rattus norvegicus) (UniProt P22756). Briefly: NVS_IC_rKAR: NovaScreen (NVS) Ion Channel Assay for rat Kainic Acid Receptors (KAR) (AID 2283334; active = hit-call score of the fitted dose curve at least 0.9, where 1 is the maximum; inactive = score below 0.9). The essentials:
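Radioligand displacement binding using rat forebrain membranes, 1 h incubation, filter-based scintillation counting. Screened in duplicate at 25 uM, with actives retested in concentration-response up to 50 uM; fitted against DMSO.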

The target of assay [13] is Voltage-dependent N-type calcium channel subunit alpha-1B (Rattus norvegicus) (UniProt Q02294). Briefly: NVS_IC_rCaChN: NovaScreen (NVS) Ion Channel Assay for rat Calcium Channel, Type N (CaChN) (AID 2283317).
In assay [14] the target is human Androgen Receptor (AR), AR (gene 367) (UniProt P10275). In words: NVS_NR_hAR: NovaScreen (NVS) Nuclear Receptor Binding Assay for human Androgen Receptor (AR) (AID 2283332). A digest of the protocol:
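Radioligand competitive binding, scintillation read-out, in cell-free extract from LnCAP, measured 20 h after dosing. Screened first in duplicate at 25 uM, then concentration series for actives; activity fitted against DMSO.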

For assay [15], the target named is bovine Gamma-Aminobutyric Acid Type A Receptor Agonist (GABAR Agonist), GABRA1 (gene 780973) (UniProt P08219). Briefly: NVS_LGIC_bGABAR_Agonist: NovaScreen (NVS) Ligand-Gated Ion Channel Assay for bovine Gamma-Aminobutyric Acid Type A Receptor Agonist (GABAR Agonist) (AID 2283338). A digest of the protocol: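 Radioligand binding to bovine cerebellar membranes in agonist format, read by filter-based scintillation counting after 1 h. Primary screen in duplicate at 25 uM, with actives followed in concentration series. Gain of signal versus DMSO.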

“And” between values parts separate entries of the source, which are not always exact repeats. Identical values can stand only once. Records with an inconclusive call do not appear. Where a structure was tested more than once in an assay, its records may differ in their call. The source made the active and inactive calls. The calls were made as follows, unless noted: active = hit-call score of the fitted dose curve at least 0.9, where 1 is the maximum; inconclusive = response in the unintended direction; inactive = score below 0.9.

Sequence of human Peripheral-type Benzodiazepine Receptor (PBR), TSPO (gene 706) (P30536 whole entry, looked up): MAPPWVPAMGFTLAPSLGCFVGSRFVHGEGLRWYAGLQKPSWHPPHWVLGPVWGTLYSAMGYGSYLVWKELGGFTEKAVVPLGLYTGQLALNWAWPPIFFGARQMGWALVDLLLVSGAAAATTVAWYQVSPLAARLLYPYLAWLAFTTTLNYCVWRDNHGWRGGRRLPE
Sequence of Voltage-gated inwardly rectifying potassium channel KCNH2 (Homo sapiens) (Q12809 whole entry, looked up): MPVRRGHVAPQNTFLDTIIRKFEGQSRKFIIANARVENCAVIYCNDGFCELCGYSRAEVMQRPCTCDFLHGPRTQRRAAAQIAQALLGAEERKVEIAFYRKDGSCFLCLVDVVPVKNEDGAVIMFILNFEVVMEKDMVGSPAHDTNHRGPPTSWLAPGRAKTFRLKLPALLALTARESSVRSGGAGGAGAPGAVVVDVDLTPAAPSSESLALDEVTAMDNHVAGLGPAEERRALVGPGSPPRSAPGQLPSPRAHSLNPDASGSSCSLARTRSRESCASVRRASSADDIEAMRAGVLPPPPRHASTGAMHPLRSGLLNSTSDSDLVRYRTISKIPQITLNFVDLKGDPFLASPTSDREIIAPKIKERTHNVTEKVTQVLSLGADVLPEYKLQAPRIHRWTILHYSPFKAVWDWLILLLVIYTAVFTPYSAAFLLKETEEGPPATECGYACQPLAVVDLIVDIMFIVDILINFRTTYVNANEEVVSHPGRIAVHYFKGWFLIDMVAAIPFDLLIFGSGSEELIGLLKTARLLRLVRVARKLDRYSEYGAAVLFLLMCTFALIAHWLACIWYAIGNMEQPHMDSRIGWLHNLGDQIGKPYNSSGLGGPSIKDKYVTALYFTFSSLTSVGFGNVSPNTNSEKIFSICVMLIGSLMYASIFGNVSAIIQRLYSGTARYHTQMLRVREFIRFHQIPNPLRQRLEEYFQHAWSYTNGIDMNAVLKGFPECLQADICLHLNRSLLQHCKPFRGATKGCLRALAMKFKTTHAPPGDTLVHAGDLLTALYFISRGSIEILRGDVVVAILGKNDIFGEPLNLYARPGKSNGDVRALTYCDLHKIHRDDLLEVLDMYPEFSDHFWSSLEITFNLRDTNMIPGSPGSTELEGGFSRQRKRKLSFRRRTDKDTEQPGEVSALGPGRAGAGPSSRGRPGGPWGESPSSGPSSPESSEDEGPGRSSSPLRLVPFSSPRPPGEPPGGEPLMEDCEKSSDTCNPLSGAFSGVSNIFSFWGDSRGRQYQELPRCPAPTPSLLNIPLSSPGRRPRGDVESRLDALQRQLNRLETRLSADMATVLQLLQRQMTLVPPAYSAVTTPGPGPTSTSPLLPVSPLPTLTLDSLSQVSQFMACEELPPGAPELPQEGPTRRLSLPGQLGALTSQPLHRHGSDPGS
Sequence of bovine Gamma-Aminobutyric Acid Type A Receptor BDZ, alpha 5 site (GABARa5), GABRA5 (gene 523515) (Q08E50 whole entry, looked up): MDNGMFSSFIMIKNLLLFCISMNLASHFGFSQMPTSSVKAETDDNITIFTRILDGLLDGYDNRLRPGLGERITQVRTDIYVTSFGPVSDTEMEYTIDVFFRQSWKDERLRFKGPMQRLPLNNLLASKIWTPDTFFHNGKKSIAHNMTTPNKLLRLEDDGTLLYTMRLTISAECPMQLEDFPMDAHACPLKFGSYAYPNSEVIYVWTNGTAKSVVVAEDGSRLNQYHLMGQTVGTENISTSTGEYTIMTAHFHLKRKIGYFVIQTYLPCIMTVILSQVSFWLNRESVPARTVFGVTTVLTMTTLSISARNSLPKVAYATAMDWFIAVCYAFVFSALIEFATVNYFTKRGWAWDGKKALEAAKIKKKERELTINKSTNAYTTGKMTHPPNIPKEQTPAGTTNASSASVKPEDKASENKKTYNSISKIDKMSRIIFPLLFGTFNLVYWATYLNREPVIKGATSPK
Sequence of rat Gamma-Aminobutyric Acid Type A Receptor, Non-Selective (GABAR-NonSelective), Gabra1 (gene 29705) (P62813 whole entry, looked up): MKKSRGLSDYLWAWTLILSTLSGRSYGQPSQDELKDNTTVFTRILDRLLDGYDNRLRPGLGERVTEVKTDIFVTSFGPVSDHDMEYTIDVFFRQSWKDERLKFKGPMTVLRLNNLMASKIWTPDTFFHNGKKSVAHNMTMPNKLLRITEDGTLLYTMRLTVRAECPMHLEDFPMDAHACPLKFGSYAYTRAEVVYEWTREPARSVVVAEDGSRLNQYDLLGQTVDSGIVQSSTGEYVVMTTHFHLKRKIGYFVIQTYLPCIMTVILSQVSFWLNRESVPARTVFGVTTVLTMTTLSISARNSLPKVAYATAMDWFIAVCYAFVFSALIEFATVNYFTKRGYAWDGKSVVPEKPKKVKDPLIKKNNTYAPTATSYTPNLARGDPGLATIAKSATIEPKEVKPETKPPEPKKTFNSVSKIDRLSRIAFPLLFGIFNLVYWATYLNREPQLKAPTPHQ
Sequence of rat Peripheral-type Benzodiazepine Receptor (PBR), Tspo (gene 24230) (P16257 whole entry, looked up): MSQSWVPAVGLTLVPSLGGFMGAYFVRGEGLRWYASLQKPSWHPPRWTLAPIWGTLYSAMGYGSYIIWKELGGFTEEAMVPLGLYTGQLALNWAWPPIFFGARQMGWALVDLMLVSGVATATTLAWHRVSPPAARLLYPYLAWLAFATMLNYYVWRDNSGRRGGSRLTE
Sequence of rat Opioid Receptor, Non-selective Binding, Oprm1 (gene 25601) (P33535 whole entry, looked up): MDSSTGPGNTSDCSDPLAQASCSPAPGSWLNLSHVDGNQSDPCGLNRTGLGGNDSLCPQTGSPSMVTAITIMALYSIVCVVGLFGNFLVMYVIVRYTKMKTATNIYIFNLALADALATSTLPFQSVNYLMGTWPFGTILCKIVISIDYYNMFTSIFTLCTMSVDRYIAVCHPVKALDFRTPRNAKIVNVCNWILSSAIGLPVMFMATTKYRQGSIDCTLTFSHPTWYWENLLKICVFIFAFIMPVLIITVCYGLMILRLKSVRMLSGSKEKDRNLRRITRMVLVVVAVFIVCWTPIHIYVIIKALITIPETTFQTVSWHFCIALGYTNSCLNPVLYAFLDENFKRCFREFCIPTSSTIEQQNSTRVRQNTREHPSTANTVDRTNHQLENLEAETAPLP
Sequence of human Androgen Receptor (AR), AR (gene 367) (P10275 whole entry, looked up): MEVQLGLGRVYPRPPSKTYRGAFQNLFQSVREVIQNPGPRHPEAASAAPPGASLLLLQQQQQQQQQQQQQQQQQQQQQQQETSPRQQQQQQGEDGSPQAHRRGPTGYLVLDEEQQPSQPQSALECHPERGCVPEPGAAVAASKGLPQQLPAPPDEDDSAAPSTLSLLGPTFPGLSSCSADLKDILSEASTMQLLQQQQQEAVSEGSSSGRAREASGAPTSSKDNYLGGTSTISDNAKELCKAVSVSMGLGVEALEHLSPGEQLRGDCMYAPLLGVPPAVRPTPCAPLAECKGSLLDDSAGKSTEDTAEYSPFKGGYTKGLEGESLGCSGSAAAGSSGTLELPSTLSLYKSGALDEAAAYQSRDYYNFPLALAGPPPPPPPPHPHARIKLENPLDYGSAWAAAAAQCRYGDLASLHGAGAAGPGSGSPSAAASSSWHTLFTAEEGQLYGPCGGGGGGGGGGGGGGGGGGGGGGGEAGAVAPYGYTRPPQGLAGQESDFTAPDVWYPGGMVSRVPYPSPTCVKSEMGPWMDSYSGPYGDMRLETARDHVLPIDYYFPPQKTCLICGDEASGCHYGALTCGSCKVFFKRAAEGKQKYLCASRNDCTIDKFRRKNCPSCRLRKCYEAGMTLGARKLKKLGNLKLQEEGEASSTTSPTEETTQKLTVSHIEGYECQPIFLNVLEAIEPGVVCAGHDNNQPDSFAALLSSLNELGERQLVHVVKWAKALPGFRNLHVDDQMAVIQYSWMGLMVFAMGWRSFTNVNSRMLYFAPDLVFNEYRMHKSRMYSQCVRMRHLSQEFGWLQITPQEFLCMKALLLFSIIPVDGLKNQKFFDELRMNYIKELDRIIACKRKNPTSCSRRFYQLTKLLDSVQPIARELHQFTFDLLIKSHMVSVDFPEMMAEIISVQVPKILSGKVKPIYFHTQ
Sequence of bovine Gamma-Aminobutyric Acid Type A Receptor Agonist (GABAR Agonist), GABRA1 (gene 780973) (P08219 whole entry, looked up): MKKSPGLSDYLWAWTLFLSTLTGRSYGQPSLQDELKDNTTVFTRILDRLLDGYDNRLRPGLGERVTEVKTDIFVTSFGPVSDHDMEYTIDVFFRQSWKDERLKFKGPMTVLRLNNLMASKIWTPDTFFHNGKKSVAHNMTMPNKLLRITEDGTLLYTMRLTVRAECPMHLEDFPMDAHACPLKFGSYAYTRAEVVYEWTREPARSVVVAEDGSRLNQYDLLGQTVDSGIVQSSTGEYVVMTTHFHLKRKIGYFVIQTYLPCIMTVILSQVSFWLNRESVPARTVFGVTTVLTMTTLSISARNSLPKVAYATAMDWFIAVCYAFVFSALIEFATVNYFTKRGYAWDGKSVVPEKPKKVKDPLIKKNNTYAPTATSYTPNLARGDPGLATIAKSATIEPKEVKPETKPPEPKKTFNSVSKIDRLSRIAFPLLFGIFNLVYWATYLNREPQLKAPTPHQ
Sequence of bovine Gamma-Aminobutyric Acid Type A Receptor BDZ, alpha 1 site (GABARa1), GABRA1 (gene 780973) (P08219 whole entry, looked up): as above
Sequence of rat Thyrotropin Releasing Hormone Receptor (TRH), Trhr (gene 25570) (Q01717 whole entry, looked up): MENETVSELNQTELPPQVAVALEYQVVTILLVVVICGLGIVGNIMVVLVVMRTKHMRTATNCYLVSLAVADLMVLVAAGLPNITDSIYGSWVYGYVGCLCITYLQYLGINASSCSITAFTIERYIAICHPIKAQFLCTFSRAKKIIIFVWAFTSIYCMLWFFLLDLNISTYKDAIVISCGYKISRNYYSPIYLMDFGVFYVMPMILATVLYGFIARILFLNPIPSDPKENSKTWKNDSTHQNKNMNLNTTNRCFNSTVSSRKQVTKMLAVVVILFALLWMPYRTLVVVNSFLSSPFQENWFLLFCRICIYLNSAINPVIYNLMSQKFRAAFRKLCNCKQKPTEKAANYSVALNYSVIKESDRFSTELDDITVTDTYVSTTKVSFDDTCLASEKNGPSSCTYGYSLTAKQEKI

Regarding `N#CC(CCc1ccc(Cl)cc1)(Cn1cncn1)c1ccccc1` (configuration not stated), the result in assay [1] was inactive.
For the compound `N#Cc1cc(Br)c(O)c(Br)c1`, the compound was called inactive in assay [2].
For `C=CCC1=C(C)C(OC(=O)C2C(C=C(C)C)C2(C)C)CC1=O` (configuration not stated), the half-maximal activity concentration (AC50) in assay [2] was 7.41 µM (active) and 66.1 nM (active). Also, the compound was classed as inactive in assay [3] and in assay [4].
In the case of `OC(c1ccc(Cl)cc1)(c1cncnc1)c1ccccc1Cl` (configuration not stated), the results for the half-maximal activity concentration (AC50) in assay [5], in assay [6] and in assay [4] were 19 µM (active), 5.79 µM (active) and 4.89 µM (active), respectively. The result in [7], in assay [3], in assay [8] and in [9] was inactive.
For `CCOC(=O)C(Cl)Cc1cc(-n2nc(C)n(C(F)F)c2=O)c(F)cc1Cl` (configuration not stated), the result in assay [10] and in assay [2] was inactive. In addition, the AC50 in assay [3] was 25 µM (active); in [4], 16.1 µM (active).
Consider `COC(=O)C(C)Oc1ccc(Oc2ccc(Cl)cc2Cl)cc1` (configuration not stated), for which the compound was called inactive with NCBI gene 24521.
Consider `CO/C=C(/C(=O)OC)c1ccccc1Oc1cc(Oc2ccccc2C#N)ncn1`, for which the half-maximal activity concentration (AC50) in [11] is 6.66 µM (active); in assay [4] it was 3.17 µM (active) [middle of 4 runs]; in assay [9] it was 6.63 µM (active) and 15.4 µM (active). Moreover, the call in assay [11] and in assay [12] was inactive.
Regarding `CCNc1nc(Cl)nc(NCC)n1`, the outcome in [13] and in [4] was inactive. Moreover, in [3], the AC50 was 46.2 µM (active).
Regarding `O=C(Nc1ccccc1)Nc1ccnc(Cl)c1`, the half-maximal activity concentration (AC50) was 32.3 µM (active) in assay [11], 5.13 µM (active) in assay [14], 9.2 µM (active) in assay [8] and 15.6 µM (active) in assay [4]. Moreover, the compound was called inactive in assay [3].
With `CCCCOC(=O)c1ccccc1C(=O)OCCCC`, the outcome in [13], in assay [11] and in assay [15] was inactive. Further, the half-maximal activity concentration (AC50) in assay [1] was 32.5 µM (active) and 19.3 µM (active); in [3], 22.1 µM (active) [middle of 5 runs]; in assay [4], 13.4 µM (active) and 15.5 µM (active).
On to `C=CCC1=C(C)[C@@H](OC(=O)[C@@H]2[C@@H](C=C(C)C)C2(C)C)CC1=O`, for which the compound was called inactive in assay [2]. Also, the values for the AC50 in [3] and in [4] were 25 µM (active) and 37.7 µM (active), respectively.
`CCCC1COC(Cn2cncn2)(c2ccc(Cl)cc2Cl)O1` (configuration not stated): the half-maximal activity concentration (AC50) in assay [11] is 10.1 µM (active); in assay [6], 25 µM (active); in assay [3] it was 17.3 µM (active); in [14] it was 18.1 µM (active); in assay [4], 12.3 µM (active). Besides, the outcome in assay [8] was inactive.
`COC(=O)c1ccccc1C(=O)OC`: the call (with NCBI gene 24521; in assay [3]) was inactive.

For the origin of these results see PubChem BioAssay (EPA / NIEHS).
